Measurements from PubChem BioAssay (NCATS).
Records with an inconclusive call do not appear. The source made the active and inactive calls. Unless noted, the call rests on the fitted dose curve; in most records, active means well fitted curve in the direction sought with a large enough effect; inconclusive means small, poorly fitted or top-dose-only effect, or another doubt; inactive means no such curve, though single readings can be large; an effect the other way counts as inactive or inconclusive.

Legend:
[1] = biological target: Cytochrome P450 2D6 (Homo sapiens) (UniProt P10635); test: Cytochrome P450 family 2 subfamily D member 6 (CYP2D6) small molecule antagonists: luciferase biochemical (cell-free) qHTS assay (AID 1645840; active means well fitted curve in the direction sought with a large enough effect in the repeat runs; an effect the other way counts as inactive or inconclusive; further: nearly all actives have a fitted effect of over 55% in size; further: potency means the concentration at half of the fitted maximal effect)
Chain of Cytochrome P450 2D6 (Homo sapiens) (P10635 whole entry, looked up): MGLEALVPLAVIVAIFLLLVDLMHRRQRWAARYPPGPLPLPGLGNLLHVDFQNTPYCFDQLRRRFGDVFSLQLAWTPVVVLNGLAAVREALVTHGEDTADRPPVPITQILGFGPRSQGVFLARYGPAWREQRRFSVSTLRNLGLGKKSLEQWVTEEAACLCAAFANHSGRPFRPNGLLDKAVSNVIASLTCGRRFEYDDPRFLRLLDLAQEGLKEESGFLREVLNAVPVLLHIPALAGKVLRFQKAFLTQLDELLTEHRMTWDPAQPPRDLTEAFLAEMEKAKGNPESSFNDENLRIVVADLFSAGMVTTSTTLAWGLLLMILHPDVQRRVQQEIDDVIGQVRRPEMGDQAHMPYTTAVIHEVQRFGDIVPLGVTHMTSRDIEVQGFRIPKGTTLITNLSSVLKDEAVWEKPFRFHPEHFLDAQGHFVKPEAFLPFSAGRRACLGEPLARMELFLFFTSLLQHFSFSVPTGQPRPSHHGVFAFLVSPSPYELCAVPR
Summary of the method: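 P450-Glo CYP2D6 system: proluciferin substrate converted by enzyme to luciferin, read by luminescence proportional to activity. Enzyme-substrate mix with compound 10 min at room temperature, then NADPH regeneration 1 h before detection reagent.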

[2] = biological target: Cytochrome P450 2C9 (Homo sapiens) (UniProt P11712); test: Cytochrome P450 family 2 subfamily C member 9 (CYP2C9) small molecule antagonists: luciferase biochemical (cell-free) qHTS assay (AID 1645842; active means well fitted curve in the direction sought with a large enough effect in the repeat runs; an effect the other way counts as inactive or inconclusive; further: series mostly up to about 57 µM; on the % scale 0 is the no-effect control and ±100 the full control effect; nearly all actives have a fitted effect of over 55% in size)
Chain of Cytochrome P450 2C9 (Homo sapiens) (P11712 whole entry, looked up): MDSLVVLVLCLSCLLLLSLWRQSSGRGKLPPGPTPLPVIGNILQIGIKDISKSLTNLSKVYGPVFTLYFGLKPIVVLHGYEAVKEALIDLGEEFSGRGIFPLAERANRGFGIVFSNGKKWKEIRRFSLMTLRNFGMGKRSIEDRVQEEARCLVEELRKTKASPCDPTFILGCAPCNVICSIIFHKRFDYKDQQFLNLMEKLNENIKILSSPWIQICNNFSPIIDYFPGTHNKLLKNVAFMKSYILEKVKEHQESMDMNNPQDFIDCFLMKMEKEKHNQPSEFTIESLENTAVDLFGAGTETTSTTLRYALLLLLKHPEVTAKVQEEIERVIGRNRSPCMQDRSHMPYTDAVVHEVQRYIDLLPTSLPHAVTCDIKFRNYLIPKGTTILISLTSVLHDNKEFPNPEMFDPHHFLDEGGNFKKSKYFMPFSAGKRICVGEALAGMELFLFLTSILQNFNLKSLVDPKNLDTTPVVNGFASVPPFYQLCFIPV
Summary of the method: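 P450-Glo CYP2C9 system: proluciferin substrate with enzyme in mix containing 0.4% BSA, 10 min at room temperature, then NADPH regeneration solution added and incubated 1 h at 37C. Detection reagent stopped reaction; luminescence read after 20 min as RLU.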

[3] = Primary qHTS for inhibitors of nuclear receptor binding SET domain protein 2 (NSD2) in an RCH-ACV wild type WT cells (2C) (AID 1645877); further: potency means the concentration at half of the fitted maximal effect; nearly all actives have a fitted effect of over 70% in size
[4] = qHTS Assay for Identification of Small Molecule Antagonists for Thrombopoietin (TPO) Signaling Pathway (AID 918); details: TPO-dependent cell signaling reporter, antagonist mode; further: potency means the concentration at half of the fitted maximal effect; nearly all actives have a fitted effect of over 60% in size
Summary of the method: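 Inhibitors of TPO signaling are sought by stimulating IL-3-starved murine Ba/F3 cells (human TPO receptor, Glycoprotein IIb-driven luciferase) with TPO at its EC50 of 26 pM alongside compound. After 24 hrs at 37 C, reporter luminescence is measured.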

[5] = biological target: Lysosomal acid glucosylceramidase (Homo sapiens) (UniProt P04062); test: Glucocerebrosidase-p2 (AID 348; in the data active means potency below about 10 µM; further: potency means the concentration at half of the fitted maximal effect); details: purified GBA, blue fluorogenic substrate, 40 min
Chain of Lysosomal acid glucosylceramidase (Homo sapiens) (P04062 whole entry, looked up): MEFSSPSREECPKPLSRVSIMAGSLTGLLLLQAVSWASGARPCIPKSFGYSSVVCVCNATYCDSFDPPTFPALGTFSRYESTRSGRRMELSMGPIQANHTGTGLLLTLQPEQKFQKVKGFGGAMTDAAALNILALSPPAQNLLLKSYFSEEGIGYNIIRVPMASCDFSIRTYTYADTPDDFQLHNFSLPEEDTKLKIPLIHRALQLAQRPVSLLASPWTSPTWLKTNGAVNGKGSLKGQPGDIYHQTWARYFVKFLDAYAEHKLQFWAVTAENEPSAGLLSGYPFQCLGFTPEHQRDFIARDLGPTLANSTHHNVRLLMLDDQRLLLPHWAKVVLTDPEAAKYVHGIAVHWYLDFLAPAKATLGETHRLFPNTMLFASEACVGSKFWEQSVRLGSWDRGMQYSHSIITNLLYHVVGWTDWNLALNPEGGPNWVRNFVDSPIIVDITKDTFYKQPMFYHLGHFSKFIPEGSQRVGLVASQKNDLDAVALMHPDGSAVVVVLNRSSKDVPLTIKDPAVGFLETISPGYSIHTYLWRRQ
Summary of the method: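 Normal human glucocerebrosidase (0.2 nM) with blue fluorogenic substrate (80 uM final) in citrate/phosphate pH 5.9 with 10mM sodium taurocholate, 0.01% tween-20; 40 min RT, NaOH/glycine stop; fluorescence Ex 365/Em 440; AC50 from a titration from 0.6 nM upwards.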

[6] = biological target: Endonuclease 4 (Escherichia coli (strain K12)) (UniProt P0A6C1); test: Counterscreen for APE1 Inhibitors: qHTS Validation Assay for Inhibitors of Endonuclease IV (AID 1708); further: on the % scale 0 is the no-effect control and ±100 the full control effect
Summary of the method: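 Enzyme (2 nM) + compound, 15 min RT; add 50 nM TAMRA/BHQ-2 THF-site dsDNA; kinetic read ex525/em598, 3 reads/60 s; activity = read 3 − read 1. Buffer Tris pH 7.5, 50 mM NaCl, 2 mM MgCl2, DTT, Tween-20.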

[7] = qHTS for differential inhibitors of proliferation of Plasmodium falciparum line 7G8 (AID 1815);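 further: parasite growth measured after three days of incubation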; further: potency means the concentration at half of the fitted maximal effect
[8] = Quantitative high throughput screen for delayed death inhibitors of the malarial parasite plastid, 96 hour incubation (AID 488745);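 further: luciferase-expressing P. falciparum in erythrocytes at 2% hematocrit and 0.1% parasitemia; series mostly up to about 29 µM; on the % scale 0 is the no-effect control and ±100 the full control effect; nearly all actives have a fitted effect of over 70% in size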
Summary of the method: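 Readout is firefly luciferase luminescence from an integrated reporter in P. falciparum; lower signal marks inhibited growth. Cultures at 2% hematocrit and 0.1% parasitemia were treated with compound across two generations (96 h, 37 C, 5% CO2).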

[9] = Quantitative high throughput screen for delayed death inhibitors of the malarial parasite plastid, 48 hour incubation (AID 488752); further: on the % scale 0 is the no-effect control and ±100 the full control effect; nearly all actives have a fitted effect of over 65% in size
Summary of the method: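 First, compound was pinned into RPMI 1640 medium containing 0.5% Albumax. Next, reporter-parasite-infected erythrocytes were added to 2% hematocrit and 0.1% parasitemia. After 48 h at 37 C under 5% CO2, luciferase detection reagent was added and luminescence read.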

[10] = biological target: Transient receptor potential cation channel subfamily V member 1 (Homo sapiens) (UniProt Q8NER1); test: HTS Assay for Compounds that Act as Enhancers of the Vanilloid Receptor 1 (AID 488979); further: 0% is about no effect
Chain of Transient receptor potential cation channel subfamily V member 1 (Homo sapiens) (Q8NER1 whole entry, looked up): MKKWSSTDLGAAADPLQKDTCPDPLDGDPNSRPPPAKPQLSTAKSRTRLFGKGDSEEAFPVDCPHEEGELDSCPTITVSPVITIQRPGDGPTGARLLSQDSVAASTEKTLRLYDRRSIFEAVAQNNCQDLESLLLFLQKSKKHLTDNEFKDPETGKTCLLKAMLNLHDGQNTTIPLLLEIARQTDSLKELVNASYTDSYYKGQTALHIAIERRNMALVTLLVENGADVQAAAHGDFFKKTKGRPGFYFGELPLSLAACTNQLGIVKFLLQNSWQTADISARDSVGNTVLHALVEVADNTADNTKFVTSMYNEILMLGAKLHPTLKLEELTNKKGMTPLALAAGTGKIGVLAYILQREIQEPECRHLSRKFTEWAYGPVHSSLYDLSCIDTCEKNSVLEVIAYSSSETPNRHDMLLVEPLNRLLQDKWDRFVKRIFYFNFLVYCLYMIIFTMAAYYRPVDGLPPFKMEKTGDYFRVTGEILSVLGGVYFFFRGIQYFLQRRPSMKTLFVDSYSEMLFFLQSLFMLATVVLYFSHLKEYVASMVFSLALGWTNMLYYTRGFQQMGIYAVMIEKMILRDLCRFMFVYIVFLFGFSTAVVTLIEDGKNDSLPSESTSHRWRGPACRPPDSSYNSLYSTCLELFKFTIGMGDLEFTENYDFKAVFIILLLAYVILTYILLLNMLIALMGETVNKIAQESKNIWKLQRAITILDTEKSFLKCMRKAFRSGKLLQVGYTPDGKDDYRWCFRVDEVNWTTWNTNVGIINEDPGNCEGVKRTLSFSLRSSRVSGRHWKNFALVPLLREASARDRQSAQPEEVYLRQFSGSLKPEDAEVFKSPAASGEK
Summary of the method: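 TRPV1-expressing cells loaded with Fluo-8 calcium dye; compounds added and calcium influx read kinetically for 3 min (agonist phase), then capsaicin at EC20 added and read 2 min more for enhancement. Fluorescence ex 480/em 520 nm.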

[11] = biological target: Thyrotropin receptor (Homo sapiens) (UniProt P16473); test: qHTS Assay for Antagonists of the Thyroid Stimulating Hormone Receptor (AID 488980); further: series mostly up to about 58 µM; 0% is about no effect
Chain of Thyrotropin receptor (Homo sapiens) (P16473 whole entry, looked up): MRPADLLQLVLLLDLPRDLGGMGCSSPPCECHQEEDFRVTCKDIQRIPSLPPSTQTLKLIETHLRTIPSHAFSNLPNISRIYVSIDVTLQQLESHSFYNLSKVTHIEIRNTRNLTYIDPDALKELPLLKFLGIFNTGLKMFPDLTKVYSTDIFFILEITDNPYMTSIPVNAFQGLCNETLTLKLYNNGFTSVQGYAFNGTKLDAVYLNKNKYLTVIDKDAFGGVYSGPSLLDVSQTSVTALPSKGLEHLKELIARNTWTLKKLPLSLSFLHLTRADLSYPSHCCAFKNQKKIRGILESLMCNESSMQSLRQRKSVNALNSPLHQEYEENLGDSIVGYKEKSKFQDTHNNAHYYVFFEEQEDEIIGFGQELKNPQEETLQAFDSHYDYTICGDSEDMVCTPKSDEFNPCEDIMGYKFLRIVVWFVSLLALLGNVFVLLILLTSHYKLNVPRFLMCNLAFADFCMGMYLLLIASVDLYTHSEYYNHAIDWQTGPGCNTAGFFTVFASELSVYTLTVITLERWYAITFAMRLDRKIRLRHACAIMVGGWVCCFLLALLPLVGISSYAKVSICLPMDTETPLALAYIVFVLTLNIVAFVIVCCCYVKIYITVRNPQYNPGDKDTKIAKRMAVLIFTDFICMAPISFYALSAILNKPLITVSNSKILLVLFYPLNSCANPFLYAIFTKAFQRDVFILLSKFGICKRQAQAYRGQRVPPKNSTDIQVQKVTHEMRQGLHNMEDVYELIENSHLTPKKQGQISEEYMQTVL
Summary of the method: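 Inhibition of cAMP raised by EC80 TSH (4 nM final) was read by HTRF, with lysate cAMP competing against cAMP-d2 for cryptate antibody after 30 min at room temperature. The cells were transfected HEK293 held in phosphodiesterase inhibitor RO 20-1724 at 70 uM.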

[12] = biological target: Thyrotropin-releasing hormone receptor (Homo sapiens) (UniProt P34981); test: qHTS for Small Molecule Agonists and Allosteric Enhancers of Human TRH Receptor: Validation Screen for Agonists (AID 493127;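 active means calcium activation more than 3 SD above the typical response in the agonist read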;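 further: intracellular calcium rise by fluo-8 fluorescence before TRH EC20 addition; 0% is about no effect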); details: TRH receptor agonist cell assay; at 2 µM; stronger effect = higher value
Chain of Thyrotropin-releasing hormone receptor (Homo sapiens) (P34981 whole entry, looked up): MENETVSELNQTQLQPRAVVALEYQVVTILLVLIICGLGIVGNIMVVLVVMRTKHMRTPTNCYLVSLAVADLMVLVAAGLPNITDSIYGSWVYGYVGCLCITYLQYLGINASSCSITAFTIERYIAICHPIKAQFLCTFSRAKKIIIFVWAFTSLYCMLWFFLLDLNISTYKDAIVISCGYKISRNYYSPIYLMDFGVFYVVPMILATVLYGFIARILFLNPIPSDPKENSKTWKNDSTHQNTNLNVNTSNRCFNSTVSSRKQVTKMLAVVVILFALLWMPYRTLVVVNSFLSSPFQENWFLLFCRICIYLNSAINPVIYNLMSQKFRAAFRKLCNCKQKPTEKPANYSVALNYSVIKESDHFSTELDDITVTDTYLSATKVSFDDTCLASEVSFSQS
Summary of the method: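 Compounds are added by online pintool to dye-loaded TRHR cells while fluorescence is recorded every second. A rise in calcium signal during the agonist read marks activation; a later 10 nM TRH addition (EC20) serves the separate enhancer mode.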

[13] = biological target: Galactokinase (Homo sapiens) (UniProt P51570); test: qHTS Validation Assay for Inhibitors of Human Galactokinase (GALK) (AID 493189); further: 0% is about no effect
Chain of Galactokinase (Homo sapiens) (P51570 whole entry, looked up): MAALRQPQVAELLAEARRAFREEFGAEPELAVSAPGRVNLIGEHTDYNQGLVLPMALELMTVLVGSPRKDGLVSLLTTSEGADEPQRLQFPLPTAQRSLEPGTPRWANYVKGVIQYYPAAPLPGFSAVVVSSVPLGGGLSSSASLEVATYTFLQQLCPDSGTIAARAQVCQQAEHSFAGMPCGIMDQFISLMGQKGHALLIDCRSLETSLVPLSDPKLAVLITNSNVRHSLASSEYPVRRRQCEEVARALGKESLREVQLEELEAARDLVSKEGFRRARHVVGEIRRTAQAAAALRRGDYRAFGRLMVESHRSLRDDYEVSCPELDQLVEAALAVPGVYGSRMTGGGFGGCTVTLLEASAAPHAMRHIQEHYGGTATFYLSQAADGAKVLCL
Summary of the method: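 Inhibition was measured as remaining ATP, detected by luciferase luminescence after a 1 h room-temperature reaction. Final conditions: 5 nM GALK, 100 uM galactose, 35 uM ATP, pH 8.0 HEPES buffer.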

[14] = Validation screen for small molecules that induce DNA re-replication in SW480 colon adenocarcinoma cells (AID 504364); further: 0% is about no effect
Summary of the method: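 Image-based qHTS: compounds were incubated with SW480 cells for 48 hr, nuclei stained with Hoechst, and per-nucleus fluorescence intensity scanned to flag cells with excess DNA content.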

[15] = qHTS for differential inhibitors of proliferation of Plasmodium falciparum line 3D7 (AID 1876);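 further: parasite growth measured after three days of culture; 0% = vehicle wells and -100% = reference inhibitor wells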
[16] = qHTS for differential inhibitors of proliferation of Plasmodium falciparum line D10 (AID 1877);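 further: parasites grown with compound for 72 h before DNA staining; plate controls were vehicle wells for no effect and reference inhibitor wells for full effect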
[17] = qHTS for differential inhibitors of proliferation of Plasmodium falciparum line HB3 (AID 1886); details: Potency: Plasmodium falciparum HB3 proliferation inhibition;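 further: parasites grown with compound for 72 h before SYBR Green readout; plate controls were vehicle for no effect and reference inhibitor for full effect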
[18] = Validation screen for small molecules that induce DNA re-replication in MCF 10A normal breast cells (AID 463097); further: nearly all actives have a fitted effect of over 60% in size; further: potency means the concentration at half of the fitted maximal effect
Summary of the method: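 Read-out is Hoechst total nuclear intensity by fluorescence scanning imager, flagging increased high-DNA-content nuclei. Compounds were incubated with MCF 10A cells for 48 hr (37 C, 5% CO2) before 40 min staining.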

[19] = biological target: M-phase phosphoprotein 8 (Homo sapiens) (UniProt Q99549); test: qHTS Validation Assay for Inhibitors for MPP8 Chromodomain Interactions with Methylated Histone Tails (AID 488949); further: nearly all actives have a fitted effect of over 55% in size; further: potency means the concentration at half of the fitted maximal effect
Chain of M-phase phosphoprotein 8 (Homo sapiens) (Q99549 whole entry, looked up): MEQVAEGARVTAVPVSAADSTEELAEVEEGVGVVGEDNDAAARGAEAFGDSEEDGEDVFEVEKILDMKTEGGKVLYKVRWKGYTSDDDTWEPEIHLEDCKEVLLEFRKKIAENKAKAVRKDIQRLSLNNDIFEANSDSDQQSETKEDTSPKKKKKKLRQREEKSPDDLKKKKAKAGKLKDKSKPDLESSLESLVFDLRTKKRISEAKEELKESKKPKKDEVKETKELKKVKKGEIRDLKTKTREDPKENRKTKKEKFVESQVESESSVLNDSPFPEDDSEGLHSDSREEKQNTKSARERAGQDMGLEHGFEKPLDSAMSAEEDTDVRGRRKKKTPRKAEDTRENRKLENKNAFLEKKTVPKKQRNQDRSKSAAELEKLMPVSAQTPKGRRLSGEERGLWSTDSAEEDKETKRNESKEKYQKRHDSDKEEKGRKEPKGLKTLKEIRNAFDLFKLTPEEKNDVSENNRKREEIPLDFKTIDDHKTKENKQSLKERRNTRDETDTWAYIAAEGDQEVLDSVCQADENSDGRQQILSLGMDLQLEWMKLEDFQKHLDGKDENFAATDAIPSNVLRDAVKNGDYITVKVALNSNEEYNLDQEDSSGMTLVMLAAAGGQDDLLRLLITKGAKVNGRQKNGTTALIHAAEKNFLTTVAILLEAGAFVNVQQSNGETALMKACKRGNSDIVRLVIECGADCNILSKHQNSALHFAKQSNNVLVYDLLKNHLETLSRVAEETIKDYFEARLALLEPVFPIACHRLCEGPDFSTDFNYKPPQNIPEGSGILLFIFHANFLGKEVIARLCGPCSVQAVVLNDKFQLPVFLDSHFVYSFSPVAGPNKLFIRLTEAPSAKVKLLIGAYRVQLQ
Summary of the method: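 AlphaScreen proximity signal from streptavidin donor and Ni-chelate acceptor beads (10 ug/mL each) reported binding of MPP8 to trimethyl-K9 H3(1-18) peptide, both at 50 nM. The complex formed 30 min before a 30 min compound exposure at room temperature, in PBS pH 7.4.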

[20] = Viability counterscreen for antagonist of constitutive androstane receptor (CAR) against the NCATS DSHEA and TCM libraries (AID 1794837);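 further: compound exposure lasted 24 h before viability reading; 0% is about no effect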
Summary of the method: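 Viability was measured by CellTiter-Fluor fluorescence (405/540 nm, 1 hr) in HepG2-CYP2B6-hCAR cells. Cells were co-treated 24 hr with 48 uM CITCO (final), antagonist mode, and test substances.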

O=C1CC[C@H](C(=O)O)N1
inactive: Potency [1] | Potency [2]

Cc1nccn1CC1CCC2C(C1=O)c1ccccc1N2C (stereo not given)
active: Potency [1] 12 µM
inactive: Potency [2]

CCN(CC)CC1CCN(c2ncc3ncnc(Nc4ccc(F)c(Cl)c4)c3n2)CC1
active: Potency [3] 16.4 µM

C=CCN1CCc2cc(O)c(O)cc2[C@H](c2ccccc2)C1
active: Potency [4] 5.01 µM

C[C@@H](C[C@H](N)C(=O)O)C(=O)O
inactive: Potency [5] > 11.4 µM

N#CC(=C(/N)Sc1ccccc1N)/C(C#N)=C(/N)Sc1ccccc1N
active: Potency [3] 14.6 µM

COc1ccc2c(c1)c(CC(=O)N1CCOCC1)c(C)n2C(=O)c1ccc(Cl)cc1
active: Potency [7] 10 µM
inactive: Potency [6] | Potency [8] | Potency [9] | outcome [10] | outcome [11] | activation [12] 1.25% | outcome [13] | outcome [14]

NCCNS(=O)(=O)c1cccc2cnccc12
inactive: Potency [6] | Potency [15] | Potency [16] | Potency [17] | Potency [18] | Potency [8] | Potency [9] | Potency [19] | outcome [10] | outcome [11] | activation [12] -0.5% | outcome [13] | outcome [14]

CC/C=C\C/C=C\C/C=C\C/C=C\C/C=C\CCCCCC(=O)O
inactive: viability change, negative = cytotoxic [20] -12.7% [at 5 µM]

NCCC[C@@H](N)C(=O)O
inactive: Potency [5] > 11.4 µM

CCCCC[C@H](O)CC(=O)CCc1ccc(O)c(OC)c1
inactive: outcome [20]

C[N+](C)(C)CCC(=O)c1cccc2ccccc12
active: Potency [4] 2.51 µM | Potency [18] 1.78 µM | Potency [19] 10 µM
inactive: Potency [7] | Potency [15] | Potency [16] | Potency [17] | outcome [10] | outcome [11] | activation [12] 3.69% | outcome [13] | outcome [14]
